Screening results: PubChem BioAssay, several laboratories
Rows were chosen to be rich in hits. Some 4.9% of all compounds tested hit in one or more screens of this group.
Platelet DG rel: platelet dense granule release activity. human platelet-rich plasma, SFLLRN dense granule ATP release, luminescence. inhibition, %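 (compounds screened at 7.5 µM in platelet-rich plasma)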. actives 0.22% (n = 300,000);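 active = mean replicate score, as percent of positive control, at or above 50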
MPTP inh: inhibitors of mitochondrial permeability transition pore; isolated mouse mitochondria, Ca2+ swelling absorbance, 30 min; inhibition, % at 10 µM; actives 1.4% (n = 360,000); AID 602449;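 active = inhibition of 50% or more, scaled per plate between neutral and stimulator controls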;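 also: 0% = DMSO wells given calcium and 100% = 1 mM EGTA wells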
HSF1 inhib: HSF1 inhibition. NIH3T3-HGL HSE-luciferase, MG132-induced, luminescence 8 h; active compounds read low. activity change, negative = inhibition, % at 7.5 µM (by protocol). actives 0.77% (n = 300,000). AID 2098;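 active = more than half of replicate wells show activity change below -50%, luminescence cut by over half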;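 also: luciferase reports HSF-1 transcriptional activity via heat shock element; 0% = median of DMSO wells and -100% = zero luminescence signal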
HSF-1 act: increases HSF-1 driven luciferase reporter signal | activation, % at 9 µM | AID 504408 | NIH3T3-HGL HSF-1 luciferase reporter, MG132, 8 h; 100% = twice DMSO control signal | actives 1.7% (n = 300,000);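 active = mean replicate activation of at least 50% with a set share of replicates each reaching 50%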;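 also: 0% = median of the neutral control wells and 100% = twice that signal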
dFosB act: activators of mouse delta FosB homodimer; P13346; purified delta FosB, TAMRA-CDK5 oligo fluorescence polarization; percent of positive-control signal above neutral wells; activation, % at 25 µM; actives 0.99% (n = 340,000); AID 493131;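 active = mean activation above about 17%, with every replicate also reaching it, limit read from the data, passing the limit was not always enough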
Target sequence (P13346 whole entry, looked up): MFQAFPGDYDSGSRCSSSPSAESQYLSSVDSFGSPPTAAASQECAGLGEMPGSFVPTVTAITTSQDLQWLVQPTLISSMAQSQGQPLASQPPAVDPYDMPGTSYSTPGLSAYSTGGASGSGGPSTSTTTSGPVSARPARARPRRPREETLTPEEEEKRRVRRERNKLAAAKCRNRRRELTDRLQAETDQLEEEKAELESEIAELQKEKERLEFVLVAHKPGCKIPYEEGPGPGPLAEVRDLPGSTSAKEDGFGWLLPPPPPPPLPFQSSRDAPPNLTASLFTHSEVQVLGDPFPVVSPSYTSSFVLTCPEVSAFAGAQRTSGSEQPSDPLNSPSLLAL
HSP90 refold inh: blocks HSP90-mediated luciferase refolding in reticulocyte lysate. Rabbit reticulocyte lysate, luciferase refolding luminescence, 3 h. inhibition, % at 5.6 µM. actives 0.91% (n = 290,000);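 active = inhibition above the screen-wide mean plus 3 SD, computed separately per campaign, cut at about 16% in these data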;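 also: 0% = DMSO wells and 100% = 60 µM geldanamycin wells; inhibitors lower the luminescence because luciferase stays unfolded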
MPTP counter: mitochondrial membrane potential, counter-screen. inhibition, % at 10 µM. shares compounds with MPTP inh. isolated mitochondria, Rhodamine 123 fluorescence. actives 78% (n = 5,000); in the data active = inhibition above about 22%;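 also: 0% = DMSO vehicle and 100% = positive control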
MPTP abs DR: MPTP inhibition, dose response swelling confirmation; actives 58% (n = 780); shares compounds with MPTP inh; AID 651561; isolated mitochondria swelling, absorbance; IC50, µM; in the data active = IC50 below about 20 µM
MPTP counter DR: MPTP inhibitor counter-screen activity, dose response; IC50, µM; actives 49% (n = 780); isolated mitochondria counterscreen, fluorescence read-out; shares compounds with MPTP inh; in the data active = IC50 below about 80 µM
Starred values were filed as active, the others as inactive.

Results for O=C(CC1C(=O)N(c2ccc(Cl)cc2)C(=S)N1CCc1ccncc1)Nc1ccc(F)cc1 (stereo unspecified) ?
Platelet DG rel: 3; MPTP inh: 3; HSF1 inhib: -1; HSF-1 act: 22; dFosB act: 0; HSP90 refold inh: 3

How did Cc1nn(Cc2ccccc2Cl)c(Cl)c1/C=C/C(=O)OCC(=O)NC(N)=O do in these assays?
Platelet DG rel: -2; MPTP inh: -1; HSF1 inhib: -9; HSF-1 act: -5; dFosB act: 2; HSP90 refold inh: -8

How did CC1(C)CC(=O)C2=C(C1)NC1=C(C(=O)c3ccccc31)C2c1ccc(Cl)cc1 (stereo unspecified) do in these assays?
Platelet DG rel: -1; MPTP inh: 98*; HSF1 inhib: 15; HSF-1 act: 15; dFosB act: 0; HSP90 refold inh: 4; MPTP counter: 52*

How did Fc1cccc2sc(N3CCCC3)nc12 do in these assays?
Platelet DG rel: -1; MPTP inh: -1; HSF1 inhib: 4; HSF-1 act: 9; dFosB act: 0; HSP90 refold inh: 1

Results for COC(=O)c1cc(NC(=S)Nc2cc(Cl)cc(Cl)c2)cc(C(=O)OC)c1 ?
Platelet DG rel: -6; MPTP inh: 83*; HSF1 inhib: 1; HSF-1 act: 8; dFosB act: -4; HSP90 refold inh: 0; MPTP counter: 75*

What do the screens show for `Fc1ccc(-c2nc(-c3cccs3)[nH]c2-c2ccc(F)cc2)cc1`?
Platelet DG rel: 0; MPTP inh: 77*; HSF1 inhib: -8; HSF-1 act: -14; dFosB act: -4; HSP90 refold inh: 1; MPTP counter: 74*

Results for COc1ccc(C(C)=O)cc1CSc1ccc2c(c1)OCCO2 ?
Platelet DG rel: -16; MPTP inh: -1; HSF1 inhib: -1; HSF-1 act: 27; dFosB act: -5; HSP90 refold inh: 2

Results for CSc1ccc2c(c1)N(CCC1CCCCN1C)c1ccccc1S2 (stereo unspecified) ?
Platelet DG rel: 4; MPTP inh: 85*; HSF1 inhib: -9; HSF-1 act: -21; dFosB act: -1; HSP90 refold inh: 3; MPTP counter: -22; MPTP abs DR: 4.8*; MPTP counter DR: 56*

How did N#CC1=C(N)SC(N)=C(C#N)C1CCc1ccccc1 do in these assays?
Platelet DG rel: -3; MPTP inh: 96*; HSF1 inhib: 15; HSF-1 act: 9; dFosB act: -12; HSP90 refold inh: 0; MPTP counter: 67*

What do the screens show for `COc1ccc(COC(=O)c2cccc(S(=O)(=O)N3CCN(C(C)=O)CC3)c2)cc1F`?
Platelet DG rel: 9; MPTP inh: 56*; HSF1 inhib: 1; HSF-1 act: 4; dFosB act: -12; MPTP counter: 45*

How did CCNC(=O)C1(C)CCN(C(=O)c2ccc(F)cc2Cl)C1 (stereo unspecified) do in these assays?
MPTP inh: 1

What do the screens show for `CC1(C(=O)NS(=O)(=O)c2ccc(Cl)cc2)CCN1C(=O)CCc1ccccc1` (stereo unspecified)?
MPTP inh: 0

Results for CC(C)(C)c1nc(NC(=O)Nc2ccccc2)sc1Br ?
Platelet DG rel: 2; MPTP inh: 94*; HSF1 inhib: 7; HSF-1 act: 5; dFosB act: -6; HSP90 refold inh: -2; MPTP counter: 80*

What do the screens show for `N/C(=N\OC(=O)CC1CCCCC1)c1ccc(Cl)cc1`?
Platelet DG rel: -3; MPTP inh: 0; HSF1 inhib: 20; HSF-1 act: 7; dFosB act: 3; HSP90 refold inh: 2

Results for C[C@@H](NCCCn1cnc2c(OCc3ccccc3)ncnc21)c1cccc2ccccc12 ?
MPTP inh: 2; dFosB act: -18

How did CCOc1ccc2nc(NC(=O)Nc3ccccc3)sc2c1 do in these assays?
Platelet DG rel: 0; MPTP inh: 90*; HSF1 inhib: 29; HSF-1 act: 74*; dFosB act: 2; HSP90 refold inh: 2; MPTP counter: 74*

How did Cc1cc(NC(=O)CSc2nc(C(C)(C)C)nc3ccccc23)no1 do in these assays?
Platelet DG rel: -2; MPTP inh: 2; dFosB act: 0; HSP90 refold inh: 2

How did NC(=O)C1CCN(C(=O)COCc2cc(-c3ccc4c(c3)OCO4)on2)CC1 do in these assays?
Platelet DG rel: -7; MPTP inh: -3; HSF1 inhib: 20; HSF-1 act: 33; dFosB act: -2; HSP90 refold inh: -1

Results for CCOc1ccc(S(=O)(=O)N2CCCC(C(=O)N3CCOCC3)C2)cc1C (stereo unspecified) ?
Platelet DG rel: 1; MPTP inh: -1; HSF1 inhib: -4; HSF-1 act: -7; dFosB act: 0; HSP90 refold inh: 1

Results for CCCCCCSc1nsc(NC(=O)CC(C)C)n1 ?
Platelet DG rel: 0; MPTP inh: 78*; HSF1 inhib: 14; HSF-1 act: 15; dFosB act: -5; HSP90 refold inh: 0; MPTP counter: 92*

Results for O=C(Nc1ccc(Oc2ccccc2)cc1)c1csc([C@H]2C[C@H](O)[C@@H](CO)O2)n1 ?
MPTP inh: 81*; MPTP counter: 74*

Results for COc1ccc([N+](=O)[O-])cc1NC(=O)Nc1cccc(Cl)c1 ?
Platelet DG rel: -24; MPTP inh: 107*; HSF1 inhib: -12; HSF-1 act: 3; dFosB act: -5; HSP90 refold inh: 1; MPTP counter: 67*

What do the screens show for `CC(C)(C)c1ccc(C(=O)N/N=C/c2cccc(Cl)c2)cc1`?
Platelet DG rel: 3; MPTP inh: 81*; HSF1 inhib: 10; HSF-1 act: 0; dFosB act: 2; HSP90 refold inh: 0; MPTP counter: 84*

What do the screens show for `Clc1ccc(OCc2nnc(SCc3nc4ccccc4[nH]3)n2Cc2ccco2)cc1`?
Platelet DG rel: -9; MPTP inh: 62*; HSF1 inhib: 5; HSF-1 act: 45; dFosB act: -16; HSP90 refold inh: 0; MPTP counter: 35*

How did Cc1csc2ncnc(N3CCN(C(=S)Nc4ccc(F)cc4F)CC3)c12 do in these assays?
Platelet DG rel: 11; MPTP inh: 82*; HSF1 inhib: 6; HSF-1 act: 8; HSP90 refold inh: 3; MPTP counter: 75*

What do the screens show for `CN1CCCCCC1=Nc1ccc([N+](=O)[O-])cc1`?
Platelet DG rel: 1; MPTP inh: 0; HSF1 inhib: -7; HSF-1 act: -6; dFosB act: 4
